Test results from PubChem BioAssay AID1159580 (chemical genetic matrix, 2015).
About 2,000 (36%) of roughly 5,500 compounds were called active. Another 18% or so got no clear call; they are omitted. Cut-off read from the data, not from the text of the source: active = normalized growth mostly below about 0.91 (no sharp cut-off); inconclusive = no clear call, values can overlap the other calls; inactive = mostly above about 0.92. Some of the results follow.

Test: chemical genetic growth profiling, strain panel (AID 1159580);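 note: tested at 20 µM; growth read once vehicle control cultures reached saturation at 30 °C; 1 = growth at the plate median or of vehicle wells; lower values mean less growth of the strain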
Details: growth OD
[1] = S. cerevisiae deletion strains, locus YAL013W, strain DEP1, stronger effect = lower value
[2] = S. cerevisiae deletion strains, locus YDR150W, strain NUM1, stronger effect = lower value
[3] = S. cerevisiae deletion strains, locus YGR229C, strain SMI1, stronger effect = lower value
[4] = S. cerevisiae deletion strains, locus YJR075W, strain HOC1, stronger effect = lower value
[5] = S. cerevisiae deletion strains, locus YMR263W, strain SAP30, stronger effect = lower value
[6] = S. cerevisiae deletion strains, locus YPL241C, strain CIN2, stronger effect = lower value
[7] = S. cerevisiae deletion strains, locus YBR229C, strain ROT2, stronger effect = lower value
[8] = S. cerevisiae deletion strains, locus YDL101C, strain DUN1, stronger effect = lower value
[9] = S. cerevisiae deletion strains, locus YEL061C, strain CIN8, stronger effect = lower value
[10] = S. cerevisiae deletion strains, locus YGR078C, strain PAC10, stronger effect = lower value
[11] = S. cerevisiae deletion strains, locus YHR030C, strain SLT2, stronger effect = lower value
[12] = S. cerevisiae deletion strains, locus YHR087W, strain rtc3, stronger effect = lower value
[13] = S. cerevisiae deletion strains, locus YJR043C, strain POL32, stronger effect = lower value
[14] = S. cerevisiae deletion strains, locus YLR039C, strain RIC1, stronger effect = lower value
[15] = S. cerevisiae deletion strains, locus YLR058C, strain SHM2 (second series), stronger effect = lower value
[16] = S. cerevisiae deletion strains, locus YLR085C, strain ARP6, stronger effect = lower value
[17] = S. cerevisiae deletion strains, locus YLR262C, strain YPT6, stronger effect = lower value
[18] = S. cerevisiae deletion strains, locus YML094W, strain GIM5, stronger effect = lower value
[19] = S. cerevisiae deletion strains, locus YMR219W, strain ESC1, stronger effect = lower value
[20] = S. cerevisiae deletion strains, locus YNL128W, strain TEP1, stronger effect = lower value
[21] = S. cerevisiae deletion strains, locus YNL153C, strain GIM3, stronger effect = lower value
[22] = S. cerevisiae deletion strains, locus YNL298W, strain CLA4 (second series), stronger effect = lower value
[23] = S. cerevisiae deletion strains, locus YNL322C, strain KRE1, stronger effect = lower value
[24] = S. cerevisiae deletion strains, locus YNR030W, strain Alg12, stronger effect = lower value
[25] = S. cerevisiae deletion strains, locus YPL055C, strain LGE1, stronger effect = lower value
[26] = S. cerevisiae deletion strains, locus YPR135W, strain CTF4, stronger effect = lower value
[27] = S. cerevisiae strains, strain wild type, stronger effect = lower value

Measured: normalized growth

NCCS(=O)O
inactive: [1] 1.01 | S. cerevisiae deletion strains, locus YAL040C, strain CLN3, stronger effect = lower value 0.998 | S. cerevisiae deletion strains, locus YCL061C, strain MRC1 (second series), stronger effect = lower value 1.01 | [2] 1 | S. cerevisiae deletion strains, locus YDR363W, strain ESC2, stronger effect = lower value 1.02 | S. cerevisiae deletion strains, locus YER002W, strain NOP16, stronger effect = lower value 1 | [3] 1 | [4] 1.01 | [5] 1.01 | S. cerevisiae deletion strains, locus YMR307W, strain GAS1, stronger effect = lower value 1.01 | S. cerevisiae deletion strains, locus YNL175C, strain NOP13, stronger effect = lower value 1 | S. cerevisiae deletion strains, locus YNL197C, strain WHI3, stronger effect = lower value 1 | S. cerevisiae deletion strains, locus YNL224C, strain SQS1, stronger effect = lower value 0.991 | S. cerevisiae deletion strains, locus YOR083W, strain WHI5 (second series), stronger effect = lower value 1.03 | [6] 1

Cc1onc(-c2ccccc2)c1C(=O)On1c(-c2ccccc2)nc2ccccc2c1=O
active: S. cerevisiae deletion strains, locus YDL134C, strain PPH21, stronger effect = lower value 0.922 | [11] 0.196 | [14] 0.236 | [16] 0.537 | [17] 0.21 | [22] 0.816 | [23] 0.928 | [24] 0.852 | S. cerevisiae deletion strains, locus YOL006C, strain TOP1, stronger effect = lower value 0.63 | [6] 0.82 | [26] 0.368 | [27] 0.888
inactive: [1] 0.963 | [7] 0.988 | [8] 0.944 | [2] 0.902 | [9] 0.933 | [10] 0.953 | [12] 1.05 | [13] 0.987 | [4] 0.92 | [15] 0.979 | [18] 0.934 | [19] 0.953 | [5] 0.932 | [20] 0.961 | [21] 1 | [25] 0.973

CC(=O)c1ccccc1OC(=O)c1c(-c2c(Cl)cccc2Cl)noc1C
inactive: [1] 0.996 | [7] 0.994 | S. cerevisiae deletion strains, locus YCL061C, strain MRC1, stronger effect = lower value 0.996 | [8] 1.02 | [2] 0.882 | [9] 1.01 | [10] 1.01 | [3] 0.998 | [11] 0.834 | [12] 0.988 | [13] 0.984 | [4] 1.01 | S. cerevisiae deletion strains, locus YKL190W, strain CNB1, stronger effect = lower value 0.995 | [14] 0.923 | [15] 1 | [16] 0.985 | [17] 0.935 | [18] 1.04 | [19] 1 | [5] 0.991 | [20] 1 | [21] 1 | [22] 1.02 | [23] 1.01 | [24] 1 | [25] 1.02 | [6] 0.996 | [26] 1.12 | [27] 1.01
